An excerpt weighted towards active compounds, which were near 6.2% of everything screened.
ATXN viability = reduces viability in counter-screen for ATXN expression inhibitors | S2 cells (HEK-293 line with an ATXN2-luciferase reporter) viability, CellTiter-Fluor protease fluorescence, 24 h | Potency, µM (highest dose often 56.7 µM), hits mostly cytotoxic | actives 0.49% (n = 400,000); note: nearly all actives have a fitted effect of over 40% in size
ATXN2 expr inh = inhibitors of ATXN2 expression | Potency, µM (series often up to 57 µM), actives largely listed as inhibitors | HEK-293 ATXN2-luciferase reporter, luminescence, 24 h | actives 0.72% (n = 360,000) | AID 1745845; note: nearly all actives have a fitted effect of over 55% in size
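qHTS (up to 57 uM final) was run with 24 h compound exposure of reporter cells at 37 °C. Each well was multiplexed: SteadyGlo luminescence measured ATXN2-luciferase expression after a fluorogenic Gly-Phe-AFC viability readout (25 uM final).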
KB-V1 MDR tox = KB-V1 MDR subline cytotoxicity; Potency, µM (series often up to 46.1 µM), actives largely listed as cytotoxic; actives 3.4% (n = 400,000); KB-V1 MDR cells viability, CellTiter-Glo, 72 h; note: nearly all actives have a fitted effect of over 60% in size
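KB-V1 MDR subline cells in DMEM (phenol-red free, 10% FBS) exposed to compounds in qHTS concentration series for 72 h at 37 degrees C. Viability read by CellTiter-Glo luminescence; concentration-effect curves fitted after normalization and correction.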
HT1080NT lethal = kills 2HG-producing HT-1080-NT fibrosarcoma cells; HT-1080-NT fibrosarcoma viability, CellTiter-Glo ATP luminescence, 48 h; Potency, µM (series often up to 46.1 µM), hits mostly cytotoxic; actives 1.6% (n = 360,000);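 note: NT is the 2HG producing partner of a matched IDH1 knockdown line; nearly all actives have a fitted effect of over 55% in size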
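Luminescent CellTiter-Glo readout after 48 hours of compound exposure at 37 degrees C defined viability of HT-1080-NT cells. Activity was normalized to DMSO wells and cell-free media wells; concentration-response curves were fitted and assigned curve classes.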
HT1080 IDH1KD tx = HT-1080 IDH1 knockdown cell toxicity (counter line). HT-1080 IDH1 knockdown viability, ATP luminescence, 48 h. actives 2% (n = 360,000). AID 686971. Potency, µM (doses to about 46.1 µM), most hits filed as cytotoxic
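Knockdown cells (IDH1KD HT-1080) received compounds 2 h after plating at 750 cells/well and were kept 48 h at 37 °C in 5% FBS RPMI. A CellTiter-Glo luminescence read gave % activity for curve fitting.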
KB-3-1 tox = KB-3-1 parental cell cytotoxicity; KB-3-1 viability, CellTiter-Glo ATP luminescence, 72 h; Potency, µM (highest dose often 46.1 µM), actives largely listed as cytotoxic; actives 1.4% (n = 400,000); note: nearly all actives have a fitted effect of over 60% in size
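Viability of parental KB-3-1 cells, measured by CellTiter-Glo luminescence, followed a 72 h incubation at 37 °C with pinned compounds in phenol-red-free DMEM containing 10% FBS.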
Numbers stand for hits; ! = not confirmed by another sample; [ ] = remark or other dose. Calls come from the whole dose curve; as a rule, active = well fitted curve in the direction sought with a large enough effect; inconclusive = small, poorly fitted or top-dose-only effect, or another doubt; inactive = no such curve, though single readings can be large; an effect the other way counts as inactive or inconclusive.

O=C1CS(=O)(=O)C2(C(=O)N(Cc3ccccc3)c3ccccc32)N1c1ccccc1 (centres undefined) was read as ATXN viability inactive, ATXN2 expr inh inactive, KB-V1 MDR tox inactive and KB-3-1 tox inactive.
`CC1(C(=O)NCc2cccc3ccccc23)CCN1C(=O)Cc1ccc(-c2ccccc2)cc1` (centres undefined) gave ATXN viability inconclusive, ATXN2 expr inh inconclusive, KB-V1 MDR tox inactive, HT1080NT lethal 18µM, HT1080 IDH1KD tx inconclusive and KB-3-1 tox inactive.
Screening CCOc1ccc(C(=O)N2CCN(c3cccc(Cl)c3)CC2)cc1 returned ATXN viability inactive, KB-V1 MDR tox inactive, HT1080NT lethal inactive, HT1080 IDH1KD tx inactive and KB-3-1 tox inactive.
Screening O=S(=O)(NCCCCNS(=O)(=O)c1cccc2cccnc12)c1cccc2cccnc12 returned KB-V1 MDR tox inactive and KB-3-1 tox inactive.
COc1ccc2c(c1)c(=O)c(C(=O)c1ccccc1)cn2CC(=O)Nc1ccc2c(c1)OCO2 was read as ATXN viability inactive, ATXN2 expr inh inactive, KB-V1 MDR tox inactive and KB-3-1 tox inactive.
`CCCN(Cc1nnc(-c2cccs2)o1)C(=O)c1cccc(S(=O)(=O)N2CCOCC2)c1` gave ATXN viability inactive, ATXN2 expr inh inactive, KB-V1 MDR tox 23µM, HT1080NT lethal inactive, HT1080 IDH1KD tx inactive and KB-3-1 tox inactive.
Screening COc1cc2c(NC3CCN(C)CC3)nc(N3CCCN(C)CC3)nc2cc1OCCCN1CCOCC1 returned KB-V1 MDR tox inactive and KB-3-1 tox inconclusive.
Screening CC(C)(C)OC(=O)Nc1ccc(-c2cc(C(=O)NCCCCCCC(=O)NO)no2)cc1 returned ATXN2 expr inh inactive.
`O=C(NCc1ccc(Cl)cc1)c1cnc(N2CCCCC2)c2ccccc12` gave KB-V1 MDR tox inactive and KB-3-1 tox inactive.
Screening Nc1c(I)cc(I)c(C(=O)N(CCC(=O)O)c2ccccc2)c1I returned ATXN viability inactive and ATXN2 expr inh inactive.
For CCOC(=O)C1CCCN(C(=O)C2COc3ccccc3O2)C1 (centres undefined) the results were ATXN viability inactive, ATXN2 expr inh inactive, KB-V1 MDR tox inactive, HT1080NT lethal inactive, HT1080 IDH1KD tx inactive and KB-3-1 tox inactive.
Screening Cc1ccc2[nH]c(=O)c(CN(Cc3ccccc3)Cc3nnnn3C3CCCC3)cc2c1 returned ATXN viability inactive, ATXN2 expr inh inactive, KB-V1 MDR tox 23.1µM, HT1080NT lethal inactive, HT1080 IDH1KD tx inactive and KB-3-1 tox inactive.
For Cn1c(=O)c2c(nc(N3CCCCCC3)n2Cc2cccc3ccccc23)n(C)c1=O the results were ATXN viability inactive, ATXN2 expr inh inactive, KB-V1 MDR tox inconclusive, HT1080NT lethal inactive, HT1080 IDH1KD tx inactive and KB-3-1 tox 18.4µM.
OC(c1ccc2c(c1)CN(Cc1c[nH]c3ccccc13)CCO2)c1ccccn1 (centres undefined) was read as ATXN viability inactive.
Screening COc1ccc([N+](=O)[O-])cc1NC(=O)C(C)OC(=O)Cc1ccc(OC)c(OC)c1 (centres undefined) returned ATXN viability inconclusive, ATXN2 expr inh inactive, KB-V1 MDR tox 15µM, HT1080NT lethal inactive, HT1080 IDH1KD tx inactive and KB-3-1 tox inactive.
NC(=O)C1CCN(CC(=O)Nc2ccc3c(c2)OCCO3)CC1 was read as ATXN viability inactive, ATXN2 expr inh inactive, KB-V1 MDR tox inactive, HT1080NT lethal inactive, HT1080 IDH1KD tx inactive and KB-3-1 tox inactive.
Screening O=C1CCC2=C1C1(CCCC1)N=C(Nc1nc3ccccc3o1)N2 returned KB-V1 MDR tox inactive and KB-3-1 tox inactive.
`Cc1ccc(NC(=O)C2(C)CCN2C(=O)Cc2ccc(C(C)C)cc2)cc1` (centres undefined) gave ATXN viability inactive, ATXN2 expr inh inactive, KB-V1 MDR tox inconclusive, HT1080NT lethal inconclusive, HT1080 IDH1KD tx inconclusive and KB-3-1 tox inconclusive.
For COc1cc(/C=C2\CC/C(=C\c3cc(OC)c(OC)c(OC)c3)C2=O)cc(OC)c1OC the results were ATXN viability inactive, ATXN2 expr inh inactive, KB-V1 MDR tox inactive, HT1080NT lethal inactive, HT1080 IDH1KD tx inactive and KB-3-1 tox inactive.
`CCOC(=O)C1(CCCc2ccccc2)CCN(Cc2cnc(C)s2)CC1` gave ATXN viability inconclusive, ATXN2 expr inh inconclusive, KB-V1 MDR tox inconclusive, HT1080NT lethal 18µM, HT1080 IDH1KD tx inconclusive and KB-3-1 tox inactive.
`COc1cccc(C2C=C(c3ccc(C)c(C)c3)Nc3nnnn32)c1OC` (centres undefined) gave ATXN viability inactive, ATXN2 expr inh inactive, KB-V1 MDR tox inactive and KB-3-1 tox 4.1µM.
Screening COCCCN=C1NN=C(c2cc(C)n(Cc3ccco3)c2C)CS1 returned ATXN viability inactive, ATXN2 expr inh inactive, KB-V1 MDR tox inconclusive, HT1080NT lethal 1.64µM, HT1080 IDH1KD tx 1.64µM and KB-3-1 tox inconclusive.
For Cc1ccc(-c2nc3sccn3c2Nc2ccc(C)c(C)c2)cc1 the results were ATXN viability inactive, ATXN2 expr inh inactive, KB-V1 MDR tox inactive and KB-3-1 tox inactive.
For Cc1ccc(-c2nnc(N3CCC(C)CC3)c3ccccc23)cc1C the results were ATXN viability inactive, ATXN2 expr inh inconclusive, KB-V1 MDR tox inconclusive, HT1080NT lethal inconclusive, HT1080 IDH1KD tx 29.1µM and KB-3-1 tox inactive.
`CC(C)c1ccc2c(c1)CC[C@H]1[C@](C)(CN)CCC[C@]21C` gave ATXN viability inactive, ATXN2 expr inh inconclusive, KB-V1 MDR tox inconclusive, HT1080NT lethal 18µM, HT1080 IDH1KD tx 21µM! and KB-3-1 tox inconclusive.
Screening c1ccc(CN2CCN(C(c3ccccc3)c3ccccc3)CC2)cc1 returned ATXN viability inactive, ATXN2 expr inh inactive, KB-V1 MDR tox inconclusive, HT1080NT lethal inactive, HT1080 IDH1KD tx inconclusive and KB-3-1 tox inactive.
For CC1CCCCN1C(=O)CSc1nnc(-c2ccccc2O)o1 (centres undefined) the results were ATXN viability inactive, ATXN2 expr inh inactive, KB-V1 MDR tox inconclusive, HT1080NT lethal inactive, HT1080 IDH1KD tx inactive and KB-3-1 tox 13µM.
`O=C(N/N=C\c1cc(Br)ccc1O)c1ccc(S(=O)(=O)N2CCCCC2)cc1` gave ATXN2 expr inh inconclusive, KB-V1 MDR tox inactive, HT1080NT lethal inconclusive, HT1080 IDH1KD tx 2.06µM and KB-3-1 tox inactive.
`Cn1cc(C(=O)c2ccc(Cl)cc2Cl)cc1C(=O)N/N=C(\N)COc1ccc(Cl)cc1` gave ATXN viability inactive, ATXN2 expr inh inconclusive, KB-V1 MDR tox inconclusive, HT1080NT lethal inconclusive, HT1080 IDH1KD tx 16µM and KB-3-1 tox inconclusive.
COc1cc(C(CCN2CCCC(C)C2)c2c(OC)cc(OC)c3c(-c4ccccc4)cc(=O)oc23)cc(OC)c1OC (centres undefined) was read as ATXN2 expr inh inconclusive, KB-V1 MDR tox inactive, HT1080NT lethal 18.4µM, HT1080 IDH1KD tx inconclusive and KB-3-1 tox inconclusive.
Cc1cccc(Nc2nc(NCc3ccco3)nc(N)c2[N+](=O)[O-])c1 was read as ATXN viability inactive, ATXN2 expr inh inconclusive, KB-V1 MDR tox inactive, HT1080NT lethal inactive, HT1080 IDH1KD tx inactive and KB-3-1 tox inactive.
